Consider 30 molecules from PubChem BioAssay AID493222 (Johns Hopkins Ion Channel Center, 2011).

Screen size: about 2,400 compounds; about 95 (4%) were called active.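 How the source made its calls: active means mean of duplicate membrane potential ratios lying over 3 SD above or below the buffer control mean, so actives fall on both sides; inactive means the rest.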 Not all results are given here.

This assay can be described thus: membrane potential effects in parental HEK293, counter-screen for CHT inhibitor project, cell-based, membrane potential dye (AID 493222).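 Further: parental cells lack the transporter so any hit is non-specific.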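 On membrane potential ratio readout (active if shifted either direction beyond buffer ±3SD; no single direction): ratio is peak minus trough fluorescence over baseline after EC90 choline challenge.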 To be noted: choline response, at 10 µM; active = decrease or increase beyond buffer ±3SD. In general terms: A counterscreen serves to expose hits that act by an unwanted route or on another target.
As for `CCOc1ccccc1Nc1ccc2nonc2c1[N+](=O)[O-]`, the membrane potential ratio readout (active if shifted either direction beyond buffer ±3SD; no single direction) entry was “inactive”.
In the case of `COC(=O)C(C(=O)Nc1cccc(Cl)c1C)C1CCCC1` (stereo not given) it was “inactive”; in that of `CC(C)CCn1c(CN(C)Cc2ccccc2)nc2c1c(=O)n(C)c(=O)n2C`, “inactive”.
For the molecule `C/C(=N\Nc1nc2ccccc2[nH]1)c1cccs1`, the membrane potential ratio readout (active if shifted either direction beyond buffer ±3SD; no single direction) entry is “inactive”.
For the molecule `Cc1[nH]c2ccccc2c1C(=O)CN1CCCC(C)C1` (stereo not given), the membrane potential ratio readout (active if shifted either direction beyond buffer ±3SD; no single direction) entry was “inactive”.
For `O=C(NCCc1ccc2c(c1)OCCO2)c1cc2ccccc2o1`, the membrane potential ratio readout (active if shifted either direction beyond buffer ±3SD; no single direction) result is “inactive”.
For `C/C(=N\NC(N)=S)c1cccnc1`, the membrane potential ratio readout (active if shifted either direction beyond buffer ±3SD; no single direction) entry was “inactive”.
The result for `O=S(=O)(Nc1ccc(Cl)cn1)c1cnc(Cl)c(Br)c1` reads “inactive”.
As to `CCCCCn1c(=O)c(C(=O)OCC)c(Cl)c2ccccc21`, the membrane potential ratio readout (active if shifted either direction beyond buffer ±3SD; no single direction) entry was “inactive”.
In the case of `CCCCCn1c(=O)[nH]c2cc(C(=O)NCCCN3CCCCC3C)ccc2c1=O` (stereo not given), the membrane potential ratio readout (active if shifted either direction beyond buffer ±3SD; no single direction) result was “inactive”.
With `O=C(O/N=C(/c1ccccc1)c1ccncc1)c1ccccc1[N+](=O)[O-]`, the membrane potential ratio readout (active if shifted either direction beyond buffer ±3SD; no single direction) entry is “inactive”.
Take `O=C(c1cccs1)C1C(c2ccc(Br)cc2)NC(=S)NC1(O)C(F)(F)F` (stereo not given): the membrane potential ratio readout (active if shifted either direction beyond buffer ±3SD; no single direction) entry was “inactive”.
Consider `Cc1ccccc1-n1nnc2c(=O)oc3ccccc3c21`, for which the membrane potential ratio readout (active if shifted either direction beyond buffer ±3SD; no single direction) result is “inactive”.
For the molecule `CCc1ccccc1N1CN(Cc2ccco2)CNC1=S`, the membrane potential ratio readout (active if shifted either direction beyond buffer ±3SD; no single direction) entry is “inactive”.
Turning to `COc1ccc2c(c1)OC(O)(C(F)(F)C(F)F)CC2=O` (stereo not given), the membrane potential ratio readout (active if shifted either direction beyond buffer ±3SD; no single direction) entry is “inactive”.
For `CC(=O)N1CCN(S(=O)(=O)c2cccc(C(=O)NC3CCC(C)CC3)c2)CC1` (stereo not given), the membrane potential ratio readout (active if shifted either direction beyond buffer ±3SD; no single direction) result is “inactive”.
On to `COc1ccc(/C=C2/SC(=O)N(CCCCCC(=O)Nc3ccccc3C(=O)O)C2=S)cc1`, for which the membrane potential ratio readout (active if shifted either direction beyond buffer ±3SD; no single direction) entry was “inactive”.
In the case of `Cc1cc(NS(=O)(=O)c2ccc(NC(=O)C(C)Oc3cccc(C)c3C)cc2)nc(C)n1` (stereo not given) it was “inactive”; in that of `CC(Oc1ccc2ccccc2c1)C(=O)NNC(=S)NC(=O)c1ccco1` (stereo not given), “inactive”.
For the molecule `CC(=O)Nc1nc2c(s1)C(=O)NCC(C)(C)C2`, the membrane potential ratio readout (active if shifted either direction beyond buffer ±3SD; no single direction) result was “inactive”.
In the case of `COc1ccc(Cn2c(=O)sc3ccccc32)cc1OC` it was -8.59 (active); in that of `Cc1ccccc1-n1c(C)cc(/C=N/NC(=O)c2ccc(CN3CCOCC3)cc2)c1C`, “inactive”.
Take `O=S(=O)(c1cccc(-c2nnc(SC(F)F)n2-c2ccccc2)c1)N1CCCCC1`: the membrane potential ratio readout (active if shifted either direction beyond buffer ±3SD; no single direction) entry was “inactive”.
In the case of `COc1ccc(C(=O)NC(C)c2nccs2)cc1OC1CCN(C(C)C)CC1` (stereo not given) it was “inactive”; in that of `O=C(Cn1ncc2c3ccccc3n(Cc3ccccc3)c2c1=O)NCCCN1CCOCC1`, “inactive”; in that of `Cc1ccc(SC(CC(=O)c2ccc(C(C)(C)C)cc2)C(=O)O)cc1` (stereo not given), “inactive”.
In the case of `CC(C)(C)C(=O)/C(C#N)=C/c1ccc(O)cc1` it was “inactive”; in that of `O=C(O)c1ccc(/C=C2\SC(=S)N(NC(=O)c3ccc(Br)cc3)C2=O)cc1`, “inactive”; in that of `O=C(NCCCn1ccnc1)C(=O)c1cn(CC(=O)N2CCCCCC2)c2ccccc12`, “inactive”.
The result for `Cc1ccc2c(C)c(C(=O)N3CCC(N4CCC(C(=O)NC5CC5)CC4)CC3)oc2c1` reads “inactive”.
